A selection: hits, their analogues and other compounds. The true share with any hit is near 2.4%.
D2 ag-1: activates the human D2 dopamine receptor. P14416. HEK293 T-REx D2 cells, calcium flux agonist mode. activation, % at 2 µM. hit rate 0.53% among 340,000;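 active = activation over 3 SD above normal in the single-dose calcium agonist read, cut at about 30% in these data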
Target sequence (P14416 whole entry, looked up): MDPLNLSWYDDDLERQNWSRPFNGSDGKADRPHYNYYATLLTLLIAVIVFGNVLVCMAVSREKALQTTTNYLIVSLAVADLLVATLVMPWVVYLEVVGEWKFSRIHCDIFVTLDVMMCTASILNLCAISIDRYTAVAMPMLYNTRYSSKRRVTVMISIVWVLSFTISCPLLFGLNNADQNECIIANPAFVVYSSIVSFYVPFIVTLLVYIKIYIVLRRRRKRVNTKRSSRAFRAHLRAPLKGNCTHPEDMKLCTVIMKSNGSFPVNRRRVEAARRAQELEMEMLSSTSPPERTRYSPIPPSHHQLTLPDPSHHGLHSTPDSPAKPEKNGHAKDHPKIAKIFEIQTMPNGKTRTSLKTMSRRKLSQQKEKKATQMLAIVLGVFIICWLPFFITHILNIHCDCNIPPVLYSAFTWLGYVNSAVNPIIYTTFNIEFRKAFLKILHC
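Calcium-flux readout, 1 cycle/sec over 180 s following compound pin transfer, in inducible HEK293 Trex D2 cells (force-coupled); dopamine controls included. Positive calcium responses during this window marked compounds as potential agonists.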
D2 PAM-1: D2 dopamine receptor (human) potentiation | potentiation, % at 10 µM | HEK293 T-REx D2, calcium flux, EC20 dopamine potentiation | hit rate 0.34% among 340,000 | AID 485347;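 active = potentiation over 3 SD above the plate norm, cut at about 30% in these data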
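Cells plated with tetracycline inducer and held overnight at 30 C; calcium dye loaded 30–90 min at room temperature; baseline taken, compound added and read 180 s; EC20 dopamine then added and read 180 s.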
D2 ag-2: agonists of human D2 dopamine receptor (beta-arrestin); DiscoveRx PathHunter D2 beta-arrestin, luminescence, 90 min; 100% = 57 uM dopamine signal; activation, % (test concentration not listed); hit rate 0.084% among 360,000; AID 624465; in the data active = activation above about 40%; inconclusive = between about 15% and that limit
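Agonist mode: compounds alone added to overnight-plated D2 PathHunter cells for 90 min at 37 C, with 57 uM final dopamine (EC100) defining full response. Beta-arrestin recruitment detected by chemiluminescent reagent, read after 1 h at ambient temperature.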
D2 antag: antagonizes the human D2 dopamine receptor. hit rate 2% among 340,000. AID 485344. inhibition, % at 10 µM. P14416. HEK293 TREx D2 cells, calcium flux, dopamine EC80; in the data active = inhibition above about 30%; inactive = below that, where a call was filed
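Calcium flux kinetic readout in an inducible HEK293 TREx D2 line plated overnight at 30 C. After 180 s compound exposure, an EC80 dopamine challenge follows with another 180 s kinetic read to detect antagonism.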
D2 PAM-2: positive allosteric modulators of human D2 dopamine receptor; P14416; DiscoveRx D2 beta-arrestin cells, luminescence, 90 min; 100% = 57 uM dopamine signal; potentiation, % (test concentration not listed); hit rate 0.23% among 360,000; in the data active = potentiation above about 50%; inconclusive = mostly about 30% to 49%
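PathHunter beta-arrestin assay in DiscoveRx D2 cells. Compounds were added with an EC20 of dopamine (50 nM final) for 90 min at 37 deg C. Luminescence was read 1 h after detection reagent, with 57 uM dopamine as the EC100 control.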
Large screens that a line does not name were inactive.

COc1ccc(NC(=O)c2ccc(NC(=O)CCS(=O)(=O)c3cccs3)cc2)cc1Cl	none (no result: D2 ag-2, D2 antag, D2 PAM-2)
Cc1cc(C)cc(C(=O)NC(CC(N)=O)c2ccc(N3CCCCCC3)c([N+](=O)[O-])c2)c1 (centres undefined)	none
CCCNC(=O)c1cnc2sc(N3CCCCCC3)nn2c1=O	none (no result: D2 ag-2, D2 antag, D2 PAM-2)
CN(C)S(=O)(=O)c1ccc(C(=O)OCCc2ccccc2)cc1	D2 PAM-1 37
CC(C)N1C(=O)C(O)(c2c[nH]c3ccccc23)c2ccccc21 (centres undefined)	none (no result: D2 ag-2, D2 antag, D2 PAM-2)
Nc1ncnc(Nc2ccccn2)c1[N+](=O)[O-]	D2 antag 31
Cc1ccc(NC(=O)c2nc[nH]c2C(=O)N2CCc3ccccc3C2)cc1	D2 antag 63
Cc1cc(NC(=O)CNCC(c2ccccc2)N(C)C)c([N+](=O)[O-])cc1C (centres undefined)	none
COc1ccc(-c2nn(-c3ccccc3)cc2/C=N/NC(=O)c2cccc(S(=O)(=O)Nc3ccccc3Cl)c2)cc1	D2 antag 45
Cc1ccccc1C(=O)NCCNc1ccc([N+](=O)[O-])cc1	D2 antag 33
C(/C=C/c1ccccc1)=N/N1CCN(c2ccccc2)CC1	none
Cc1ccc(NC(=S)c2nc3ccccc3s2)cc1	D2 PAM-1 87.4
Cn1c(SCC(=O)NCCNC(=O)CSc2nnc(C(F)(F)F)n2C)nnc1C(F)(F)F	D2 antag 33
CCCCN(C)Cc1c(O)ccc2c(-c3ccccc3)cc(=O)oc12	D2 antag 64 (no result: D2 PAM-1)
CCOC(=O)c1ccc(NC(=O)N2CCN(C3CCCCC3)CC2)cc1	D2 antag 34
CCOC(=O)c1c(C)oc2nc(C)nc(NCc3cccc(OC)c3)c12	none (no result: D2 ag-2, D2 antag, D2 PAM-2)
CN1C(=O)c2ccc(NC(=O)c3c(C(=O)O)cccc3[N+](=O)[O-])cc2C1=O	D2 antag 34
COc1ccccc1N1CCN(CCCNc2cc(=O)n(C)c(=O)n2C)CC1	D2 ag-1 57.9, D2 antag 64.1
COc1cc(NC(c2ccccc2)c2ccccc2)cc(OC)c1OC	none
O=C(Nc1ccc(Cl)cc1)C1Cc2c(-c3ccccc3)ccnc2O1 (centres undefined)	none (no result: D2 ag-1, D2 PAM-1, D2 antag)
CCCCNC(=O)c1cnc2sc(N3CCCCCC3)nn2c1=O	none (no result: D2 ag-2, D2 antag, D2 PAM-2)
O=C(CCN1CCN(C(=O)c2ccco2)CC1)Nc1ccc(F)cc1	D2 ag-1 33.5
COc1cc(CC(NC(C)=O)C(=O)NC2CCN(C(=O)C3CC3)CC2)cc(OC)c1 (centres undefined)	D2 antag 32.5
CCCN(CC(=O)Nc1ccccc1OC)CC(=O)c1c(N)n(Cc2ccccc2)c(=O)n(C)c1=O	none (no result: D2 ag-1, D2 PAM-1, D2 antag)
C=CCn1c(COc2ccccc2)nnc1SCC(=O)O	D2 PAM-1 32.5
CCN(CC)S(=O)(=O)c1ccc2c(c1)N(CC(=O)Nc1ccc(C)cc1C)C(=O)C1CCCN21 (centres undefined)	none (no result: D2 PAM-1, D2 ag-2, D2 antag, D2 PAM-2)
CCC(=O)N1CCc2cc(Br)cc(S(=O)(=O)N3CCCC(C(=O)NCc4cccc(OC)c4)C3)c21 (centres undefined)	none (no result: D2 ag-2, D2 antag, D2 PAM-2)
COCCCNCCCCOc1ccc(C)cc1[N+](=O)[O-]	none (no result: D2 ag-1, D2 PAM-1, D2 antag)
O=c1[nH]c2c(c(=O)[nH]1)CCC2	D2 antag 37
O=S(=O)(c1cccc(C(F)(F)F)c1)n1c(/C=C/c2ccccc2)nc2ccccc21	none (no result: D2 ag-2, D2 antag, D2 PAM-2)
Cc1ccc(C(=O)N2CCCC(CCC(=O)N3CCN(c4ccccn4)CC3)C2)cn1 (centres undefined)	D2 PAM-2 75.1
COc1ccc(C(=O)Nc2c3c(nn2C(C)(C)C)CS(=O)(=O)C3)cc1OC	D2 antag 35.1
Cn1c(O)c(/C=C2\C=Nc3ccccc32)sc1=Nc1ccc(C(=O)O)cc1	none
CC1CCCCN1Cc1c(C#N)c2ccccc2n1C (centres undefined)	D2 antag 40
CCOc1ccccc1NC1(c2ccccc2)C(=O)c2ccccc2C1=O	none (no result: D2 ag-2, D2 antag, D2 PAM-2)
O=C(OCC(=O)N1CCCCCC1)c1cc(S(=O)(=O)N2CCOCC2)ccc1F	none (no result: D2 ag-1, D2 PAM-1, D2 antag)
COC(=O)C1CCN(C(=O)c2sc3nc(-c4ccc(F)cc4)cn3c2C)CC1	D2 PAM-1 31
CC(C)(C)c1ccc(OCC(=O)N/N=C/c2cc(Br)ccc2OC(=O)c2ccco2)cc1	D2 antag 34.0
CC(=O)N(c1ccc2oc(=O)sc2c1)S(=O)(=O)c1ccccc1	D2 PAM-2 inconclusive
Cc1ccccc1N1CCN(CCC(=O)Nc2ccc(F)cc2)CC1	D2 antag 78.1
CCc1nn(C(CC)C(=O)NCCCc2ccccc2)c(=O)c2cc3occc3n12 (centres undefined)	none
Cc1ccc2c(c1)C1CN(C)CCC1N2S(=O)(=O)c1ccc(C#N)cc1 (centres undefined)	D2 antag 40
COc1ccc(Cl)cc1C(=O)NNC(=O)COC(=O)CCN=C1NS(=O)(=O)c2ccccc21	D2 antag 30.4
CCOC(=O)c1ccccc1NC(=O)Cn1c(=O)n(CCC(=O)NCc2ccccc2OC)c(=O)c2ccccc21	none (no result: D2 ag-2, D2 antag, D2 PAM-2)
CCCn1c(SCC(=O)N2CCN(C(=O)c3ccco3)CC2)nc2ccccc2c1=O	D2 antag 31
CCn1cc(C(=O)NCc2ccc(Cl)cc2)c(=O)c2cc(S(=O)(=O)N(C)C)ccc21	D2 antag 32
CCN1CCc2c(sc(NC(=O)c3ccc(S(=O)(=O)N(C)c4ccccc4)cc3)c2C(=O)NC)C1	D2 ag-1 38.1
O=C1C=C(Nc2ccc(Cl)cc2)CC(c2ccc(Cl)cc2)C1 (centres undefined)	D2 antag 48
O=C(O)CC(Cc1ccccc1)(C(=O)O)c1ccccc1 (centres undefined)	none
C[C@H](CO)N1C[C@H](C)[C@H](CN(C)C(=O)Nc2ccc(C(F)(F)F)cc2)OCc2cnnn2CCCC1=O	none (no result: D2 ag-1, D2 PAM-1, D2 antag)
COCc1nc2ccccc2n1Cc1ccc(C(C)(C)C)cc1	none (no result: D2 ag-2, D2 antag, D2 PAM-2)
Cc1ccc(NC(=O)CC2S/C(=N/N=C/c3ccco3)NC2=O)cc1Cl (centres undefined)	D2 antag 33
Oc1cc2c(cc1CN1CCc3ccccc3C1)OCO2	D2 antag 33
Cc1cccc(CNC(=O)CCn2c(=O)c3cccn3c3ccc(F)cc32)c1	none (no result: D2 ag-2, D2 antag, D2 PAM-2)
COC(=O)[C@H](C)NC(=O)NC1CCN(Cc2ccccc2)CC1	D2 antag 50
Cc1nc2sccn2c(=O)c1CCN1CCC(=C(c2ccc(F)cc2)c2ccc(F)cc2)CC1	D2 antag 78.3
O=C(CN1C(=O)NC2(CCCCCC2)C1=O)Nc1ccc(Cl)c([N+](=O)[O-])c1	none (no result: D2 ag-1, D2 PAM-1, D2 antag)
Cc1ccc(C)c(CNC(=O)c2ccc3c(c2)nc2n3CCCCC2)c1	none (no result: D2 ag-2, D2 antag, D2 PAM-2)
Cc1ccc(-n2nc(C(=O)Nc3ccc(C)c(F)c3)c3c4ccccc4n(C)c3c2=O)cc1	none (no result: D2 ag-2, D2 antag, D2 PAM-2)
COc1ccc(CN(Cc2ccco2)C(=O)COc2ccccc2OC)cc1	none (no result: D2 ag-2, D2 antag, D2 PAM-2)
C(=C\c1ccccc1)/C=N/N1CCN(Cc2ccccc2)CC1	D2 antag 40.0
CCc1ccc(N2C(=O)CSC23C(=O)N(Cc2cccc(OC)c2)c2ccccc23)cc1 (centres undefined)	none (no result: D2 ag-2, D2 antag, D2 PAM-2)
O=C(COC(=O)/C=C/c1cccc(F)c1)Nc1ccccc1	none
CCC(=O)N1CCc2cc(OC)c(OC)cc2C1COc1ccc(C(=O)OC)cc1 (centres undefined)	D2 PAM-1 40
Cc1cccc(CNc2ccc(S(=O)(=O)N3CCCCC3)cc2)c1	none
O=C(CN1CCN(CCC(=O)Nc2ccccc2F)CC1)Nc1ccc(Cl)cc1	D2 antag 129.3
O=C(OCCN1C(=O)c2cccc3c(N4CCOCC4)ccc(c23)C1=O)c1ccc(Cl)cc1Cl	D2 ag-1 36.4

Bioassay records as filed in PubChem.
